HTT ATP protect – Huntington cell model cytoprotection by ATP luminescence; PC12 HTT-Q103 induced, cytoprotection, ATP luminescence, 40 h; Potency, µM (doses to about 56.4 µM), for inactives: cytoprotection (ATP increase), most hits filed as activators; 230,000 tested, 0.14% active; also: potency is read from the fitted curve at half-maximal effect; % of control where 0% means no effect; nearly all actives have a fitted effect of over 45% in size
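ATP quantification (ATPlite) reports survival of PC12 cells in which tebufenozide, 100 nM final, switches on Htt exon 1 with 103 glutamines linked to GFP; compounds are titrated.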
PNC inhibitor – perinucleolar compartment assembly inhibition; activity change (PNC), negative = inhibition, % at 10 µM; AID 2417; 140,000 tested, 3.1% active; PC3M PTB-GFP, PNC prevalence imaging, 16 h; active compounds read low;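 active = readout at or below -70, meaning at least 70% loss of cells showing the perinucleolar compartment, a nuclear body marking cancer cells; inconclusive = readout between -30 and a set limit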;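 also: plate controls were DMSO wells for no effect and camptothecin positive control wells for full effect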
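Compounds are pinned in duplicate onto adhered PC3M cells stably expressing GFP-tagged PTB and incubated 16 h at 37 C. Cells are then fixed, nuclei stained with Hoechst, and PNC-positive cells counted.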
HPGD inh – HPGD (human) dehydrogenase inhibition; P15428; purified HPGD, NADH fluorescence kinetic, PGE2 substrate; Potency, µM, for the others: at the highest dose activity change, negative = inhibition, usual class: inhibitors; 150,000 tested, 4.3% active; AID 894; active = well fitted inhibition curve with a large enough effect, not every such curve was filed as active; inconclusive = small, poorly fitted or top-dose-only effect, or another doubt; inactive = no such curve, though single readings can be large or run the other way; also: potency is read from the fitted curve at half-maximal effect; % is scaled to controls: 0 for no effect and ±100 for the full control effect
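20 nM HPGD preincubated 15 min at room temperature with compound in 50 mM Tris-HCl pH 8, 0.01% Tween 20. Started with 1 mM NAD+ and 30 uM prostaglandin E2; NADH fluorescence (360/450 nm) read 5 times over 30-s intervals, last minus first.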
ALDH1A1 block – blocks purified human ALDH1A1 activity; P00352; Purified ALDH1A1, NADH fluorescence, propionaldehyde substrate; Potency, µM (highest dose often 75.3 µM), for the others: at the top dose activity, negative = inhibition, most hits filed as inhibitors; 220,000 tested, 7.3% active; active = well fitted inhibition curve with a large enough effect, not every such curve was filed as active; inconclusive = small, poorly fitted or top-dose-only effect, or another doubt; inactive = no such curve, though single readings can be large or run the other way;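 also: potency is read from the fitted curve at half-maximal effect; plate controls were no enzyme wells and a reference inhibitor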
Target sequence (P00352 whole entry, looked up): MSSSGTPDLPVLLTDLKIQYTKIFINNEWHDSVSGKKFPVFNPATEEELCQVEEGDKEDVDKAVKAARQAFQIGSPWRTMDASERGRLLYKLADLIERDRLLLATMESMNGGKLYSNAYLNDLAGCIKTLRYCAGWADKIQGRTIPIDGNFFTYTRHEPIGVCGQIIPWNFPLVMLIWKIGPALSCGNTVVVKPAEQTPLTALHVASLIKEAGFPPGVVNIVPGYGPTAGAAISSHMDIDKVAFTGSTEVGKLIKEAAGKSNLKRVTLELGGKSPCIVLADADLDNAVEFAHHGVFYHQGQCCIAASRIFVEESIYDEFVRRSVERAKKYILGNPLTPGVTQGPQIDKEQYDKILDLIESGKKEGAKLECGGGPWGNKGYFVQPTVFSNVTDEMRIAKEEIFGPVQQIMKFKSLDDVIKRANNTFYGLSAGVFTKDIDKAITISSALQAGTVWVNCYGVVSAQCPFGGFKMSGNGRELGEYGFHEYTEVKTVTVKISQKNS
HttQ103 aggreg – mutant huntingtin aggregation inhibition; Potency, µM (top dose mostly 46.1 µM), for the others: at the top dose activity change, negative = inhibition, most hits filed as inhibitors; PC12 HttQ103-GFP aggregates, Acumen cytometry, 40 h; 220,000 tested, 1.1% active; also: potency is read from the fitted curve at half-maximal effect; % is scaled to controls: 0 for no effect and ±100 for the full control effect; nearly all actives have a fitted effect of over 60% in size
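PC12 cells stably carrying ecdysone-inducible HTT exon 1 Q103–GFP were induced with tebufenozide (100 nM final) and treated with library compounds in titration. GFP aggregates in lysates were counted by laser scanning cytometry.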
CBFb RUNX1 block – inhibitors of human CBF-beta and RUNX1 interaction; Potency, µM (top dose mostly 59.8 µM), without a hit: at the highest dose activity, negative = inhibition, usual class: inhibitors; 230,000 tested, under 10 active; Q01196+Q13951; AID 1477; AlphaScreen CBFb-His/RUNX1-biotin binding, biochemical; also: % of control where 0% means no effect
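CBF-beta (His) and RUNX1 (biotin), 30 nM each; 20 min preassociation; + compound, 15 min; + beads 50 ng each (Ni, streptavidin), 90 min; RT; AlphaScreen read.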
Starred values were filed as active, the others as inactive; ? = inconclusive; · = not tested or not shown; [ ] = dose if it differs, or a comment. Only some compounds are listed: those with a hit (about 11% of all), similar ones and a draw of the others. Unless noted, calls follow the shape of the dose curve; as a rule, active = well fitted curve in the direction sought with a large enough effect; inconclusive = small, poorly fitted or top-dose-only effect, or another doubt; inactive = no such curve, though single readings can be large; an effect the other way counts as inactive or inconclusive.

SMILES | HTT ATP protect | PNC inhibitor | HPGD inh | ALDH1A1 block | HttQ103 aggreg | CBFb RUNX1 block
O=C(CCNc1ccc(F)cc1)c1cc2ccccc2o1 | -21% | · | · | 0.1µM* | 1% | -18%
O=C(N/N=C/c1ccc(N2CCOCC2)cc1)c1ccc(NS(=O)(=O)c2cccs2)cc1 | -8%[10 µM] | · | · | ? | ? | 0%
CC1=C(C(=O)Nc2ccccn2)C(c2ccc(Cl)cc2Cl)NC(=S)N1 (configuration not stated) | ? | · | · | 2.5µM* | -4% | -7%
COc1ccccc1NS(=O)(=O)c1cc(NC(=O)Nc2cccc(C)c2)ccc1N1CCCCC1 | · | -4 | ? | ? | 25% | -2%
CC(C)N(C(=O)COC(=O)c1ccccc1C(=O)c1ccc(Cl)c([N+](=O)[O-])c1)C(C)C | -26% | · | · | -9% | ? | -5%
COCC(=O)Oc1c(Sc2ccccc2[N+](=O)[O-])c(C)nn1C(C)(C)C | -2% | · | · | 8.9µM* | 17% | 7%
O=C(Nc1ccc(O)c(C(=O)O)c1)c1ccc2c(c1)C(=O)N(CC1CCCO1)C2=O (configuration not stated) | -4%[0.074 µM] | -1 | -27% | 10µM* | 13% | 5%
CCOc1ccc(C(=O)c2cnc3ccccc3c2N2CCN(CC)CC2)cc1 | 4% | · | · | 8.9µM* | -1% | -3%
c1cncc(-c2nn3c(-c4ccncc4)nnc3s2)c1 | -31%[0.074 µM] | · | · | · | · | ·
OCCN1CCN(Cc2cc(Br)cc(Br)c2O)CC1 | -5% | -19 | -4% | -1% | -11% | 2%
COc1cc(-c2cc(=O)c3c(O)c(OC)c(OC)c(OC)c3o2)cc(OC)c1OC | -26%[10 µM] | · | -12% | 11µM* | -7%[9.22 µM] | 16%
CCCN1C(=O)C(O)(C2CC(=O)CC(C)(C)O2)c2ccccc21 (configuration not stated) | 12% | 29 | -1% | 0.79µM* | 1% | 4%
O=C(CSc1nnc(COc2cccc3cccnc23)o1)N1CCc2ccccc21 | -2% | ? | -12% | 14µM* | 12% | 2%
O=C(CCNc1cccc(F)c1)c1cc2ccccc2o1 | -15% | · | · | 0.025µM* | ? | -26%
O=C(COc1ccc([N+](=O)[O-])cc1)Nc1ccc(C(=O)Nc2ccccc2C(=O)O)cc1 | 6%[10 µM] | · | · | 13µM* | 22%[9.22 µM] | -6%
CCN(Cc1ccccc1)C(=O)CS(=O)(=O)c1ccccc1 | ? | · | · | 0% | -9% | -2%
CCOC(=O)CSc1nsc(SCC(=O)OCC)c1C#N | -9%[10 µM] | -100* | -24% | 7% | -3% | -4%
Cc1nc2ccccc2cc1OCc1ccccc1 | -23% | -25 | -9% | 5% | 13µM* | 9%
c1ccc(Cn2c(Sc3nnnn3-c3ccccc3)nnc2-c2ccccc2)cc1 | 9% | ? | -21% | ? | -16% | 3%
CCCCNC(=S)N(C)/N=C/c1c(F)cccc1F | · | 42 | -8% | -7% | 5% | ?
COc1cc2ncc(S(=O)(=O)c3ccccc3)c(N3CCC4(CC3)OCCO4)c2cc1OC | -26%[10 µM] | · | · | ? | ? | -8%
O=C(Nc1cccc(F)c1)N1CCC2(CCNCC2)CC1 | -68% | · | 2% | ? | · | ·
CC(=O)Nc1ccc2nc(-c3cccnc3)[nH]c2c1 | -11%[10 µM] | -100* | ? | ? | 0% | -3%
